Only some compounds are listed: those with a hit (about 2.5% of all), similar ones and a draw of the others.
L3MBTL1 block = inhibitors of human L3MBTL1; AlphaScreen L3MBTL1–H3K9me1 peptide binding; Potency, µM (highest dose often 57.1 µM), for the others: at the highest dose activity, negative = inhibition, hits mostly inhibitors; 0.66% of 230,000 active; also: % is scaled to controls: 0 for no effect and ±100 for the full control effect; nearly all actives have a fitted effect of over 60% in size
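Displacement of a biotinylated histone H3(1-15) peptide monomethylated at Lys9 (75 nM) from L3MBTL1 (50 nM) was measured by AlphaScreen after a 30 min room-temperature compound incubation; cefsulodin titration served as intraplate control.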
POLK inh = blocks human DNA polymerase kappa activity. Q9UBT6. purified Pol kappa, fluorescent DNA synthesis assay, 10 min. Potency, µM (doses to about 107 µM), without a hit: at the top dose activity, negative = inhibition, usual class: inhibitors. 0.53% of 400,000 active; also: % is scaled to controls: 0 for no effect and ±100 for the full control effect
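Enzyme at 10 nM met test compounds for 15 min at room temperature. Substrate addition (50 nM final) began the reaction, which was monitored by fluorescence at 0 and 10 min.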
APEX1 inh = inhibitors of human APE1 endonuclease; P27695; recombinant APE1, TAMRA/BHQ-2 abasic DNA cleavage fluorescence; Potency, µM (highest dose often 65.8 µM), without a hit: top-dose activity change, negative = inhibition, most hits filed as inhibitors; 0.35% of 350,000 active; AID 2517;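 also: plate controls were vehicle for no effect and reference inhibitor for full effect; nearly all actives have a fitted effect of over 55% in size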
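APE1 at 0.75 nM preincubated 15 min at room temperature with compound. Reaction then started with 50 nM double-stranded THF-abasic substrate labelled with TAMRA/BHQ-2, and 525/598 nm fluorescence read kinetically. Activity taken as third-minus-first read difference, normalized to DMSO and NSC13755 controls.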
Pol beta inh = DNA polymerase beta (human) inhibition; 1.3% of 340,000 active; Pol beta primer extension/strand displacement, fluorescence kinetic; Potency, µM (titrated, usually from 114 µM), inactives show at the highest dose activity change, negative = inhibition, usual class: inhibitors; P06746; AID 485314; also: % is scaled to controls: 0 for no effect and ±100 for the full control effect
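Pol beta (10 nM) and compounds were preincubated 15 min at room temperature, then 50 nM substrate (final) started primer extension/strand displacement. Reads were taken at 0 and 10 min; concentration-response data were fitted to a four-parameter Hill equation.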
POLH inh = DNA polymerase eta (human) inhibition; Q9Y253; recombinant Pol eta, fluorescent DNA replication assay; Potency, µM (series often up to 114 µM), for the others: top-dose activity change, negative = inhibition, hits mostly inhibitors; 1.2% of 390,000 active; also: % is scaled to controls: 0 for no effect and ±100 for the full control effect
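Pol eta (10 nM) was preincubated with compounds for 15 min at room temperature, after which fluorescent replication substrate (50 nM final) was added to start the reaction. Fluorescence was read kinetically at 0 and 10 min.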
POLI inh = inhibitors of human DNA polymerase iota; Potency, µM (highest dose often 115 µM), inactives show at the top dose activity, negative = inhibition, most hits filed as inhibitors; Pol iota fluorescent replication assay, 10 min; 1% of 390,000 active; Q9UNA4; AID 588590
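Pol iota at 10 nM preincubated 15 min with compounds at room temperature; reaction started with fluorescent substrate, 50 nM final. Fluorescence read kinetically at 0 and 10 min; buffer-only wells as negative control.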
Starred values were filed as active, the others as inactive; ? = inconclusive; · = no result given; [ ] = dose if it differs, or a comment. Calls follow the shape of the dose curve; as a rule, active = well fitted curve in the direction sought with a large enough effect; inconclusive = small, poorly fitted or top-dose-only effect, or another doubt; inactive = no such curve, though single readings can be large; an effect the other way counts as inactive or inconclusive. Potency is read from the fitted curve at half-maximal effect.

SMILES | L3MBTL1 block | POLK inh | APEX1 inh | Pol beta inh | POLH inh | POLI inh
CN1C(=O)/C(=N\OC(=O)c2cccc3ccccc23)c2ccccc21 | 0% | -6% | 1% | 46% | 1% | 32µM*
N[C@@H](CCC(=O)N[C@@H](CSN=O)C(=O)NCC(=O)O)C(=O)O | 7% | 17% | 0% | · | -16% | 7%
C/C(=N\OCC(=O)OC(C)C(=O)Nc1ccc(C)c(S(=O)(=O)N2CCOCC2)c1)c1ccc2c(c1)OCO2 (configuration not stated) | · | -17% | · | · | 56µM* | ?
CC1CCC(C(=O)NC(C(=O)OCC(=O)c2ccc(Br)cc2)C(C)C)CC1 (configuration not stated) | · | -1% | · | -11% | -12% | 14%
C(=C\c1ccco1)/C=N/n1cnnc1 | ? | ? | ? | 13% | -1% | 40µM*
FC(F)(F)c1ccccc1-n1c(CN2CCCCC2)n[nH]c1=S | · | -22% | 4% | 12% | 4% | 16%
Cc1ccc(-n2nc3cc(C)c(NC(=S)NC(=O)/C=C/c4ccco4)cc3n2)cc1 | -12% | -8% | 3% | 50µM* | ? | 6%
c1csc(CNc2ccc(N3CCOCC3)cc2)c1 | · | · | 33% | · | · | ·
CN(C)c1ccc(NC(=O)Cn2c(SCc3ccc(F)cc3)nc3ccncc32)cc1 | · | -20% | · | -1% | 4% | -9%
O=C(Oc1c(Br)cc(Br)c2cccnc12)N1CCCCC1 | · | -19% | 5% | 7% | -12% | 1%
COc1ccc(CNC(=O)Nc2ccc(C)cc2)cc1 | · | -21% | ? | -23% | -10% | -6%
O=C(CSc1ccc(F)cc1)N1CCN(S(=O)(=O)c2ccccc2)CC1 | ? | 1% | 0% | 0% | -4% | 14%
COc1cccc(NC(=O)Cn2nnc(-c3nc(-c4ccccc4)no3)c2N)c1 | · | -11%[60.1 µM] | · | 18µM* | -4% | 89µM*
CCN(CC)C(=O)CN(c1ccc2c(c1)OCO2)S(C)(=O)=O | · | -1% | 3% | 89µM* | 14% | ?
C/C(N)=C(/C#N)C(=O)COC(=O)C1CCN(S(=O)(=O)c2cccs2)CC1 | -5% | -18% | 5% | · | -18% | -7%
O=C(O)c1ccc(-n2c(O)c(C=C3N=c4ccccc4=N3)sc2=S)cc1 | -22% | ? | 1% | 12% | -23% | 2.2µM*
Cc1ccc(C)c(NC(=O)CSc2sc3c(O)cc(=O)[nH]c3c2C#N)c1 | · | ? | 30%[12.4 µM] | ? | 20µM* | 28µM*
O=C(O)c1cc(N(Cc2ccccc2O)Cc2cc(O)ccc2O)ccc1O | · | 11µM* | ? | · | · | ·
O=C(O)c1cccs1 | · | 3% | · | · | · | 10%
CCOc1ccc(NC(=O)CSc2nc(NS(=O)(=O)c3ccc(C)cc3)cc(=O)[nH]2)cc1 | · | 40µM* | 13% | 3% | -18% | 22µM*
COc1cc(/C=C2\SC(=S)N(C(C(=O)O)c3ccccc3)C2=O)ccc1O (configuration not stated) | 0% | -35% | -11% | ? | ? | 28µM*
Cc1cc(-c2ccccc2)nc2cc(C(=O)NCc3ccco3)nn12 | · | ? | -12% | ? | 45µM* | ?
Cc1ccc(S(=O)(=O)NC(=O)c2cc(C)n(-c3cc(S(=O)(=O)N4CCOCC4)ccc3N3CCCC3)c2C)cc1 | · | -25% | 9% | ? | 89µM* | ?
CNc1ccc(Br)cc(C(=O)/C=C/c2cccc(OC)c2OC)c1=O | ? | -10% | ? | 20µM* | 2% | ·
Cc1cc2c(=Cc3ccc(N(C)C)cc3)c3ccccc3n2[n+]1C | · | ? | · | · | ? | 79µM*
O=C(Cn1c(=O)n(-c2ccccc2)c(=O)c2c3c(sc21)CCCC3)Nc1ccc(F)cc1F | · | -8% | · | 13% | -10% | -3%
COc1cccc(Cn2c(=O)c(-c3cccs3)nc3cnc(N4CCN(C)CC4)nc32)c1 | · | 6%[60.1 µM] | -3% | · | · | ·
